From PubChem BioAssay
Where “and” joins values, the source holds several entries; their conditions need not be identical. Equal values may be shown once. Unmarked numbers belong to inactive results. How the calls were made is not given here.

Legend:
[1] = tested on: Aerobactin synthetase IucA (Klebsiella pneumoniae hvKP1); assay: IucA enzyme inhibition, primary screen, biochemical, Spectrum library (AID 1346200); settings: malachite green pyrophosphate, A620, at 8 µM, hits give low values;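 further: 100% = wells without compound and 0% = wells lacking enzyme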
[2] = tested on: Aerobactin synthetase IucA (Klebsiella pneumoniae, hypervirulent); assay: biochemical IucA inhibition screen of LOPAC library by absorbance (AID 1346212); settings: IucA enzyme assay, absorbance (OD) readout; hits give low values; concentration not given here;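 further: 100% = no compound wells and 0% = no enzyme wells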

Row | Structure (SMILES) | activity remaining [1] | remaining activity [2] [%]
1 | CCN(CC)CCCC(C)Nc1ccnc2cc(Cl)ccc12 (stereo not drawn) | 93% | 122
2 | FC(F)(F)c1ccccc1-n1ccnc1 | 85.9% | 102
3 | OC(CCN1CCCCC1)(c1ccccc1)C1CCCCC1 (stereo not drawn) | 97.3% | 104
4 | NC/C=C/C(=O)O | 107% | 101
5 | Cc1cc(N)c2ccccc2[n+]1CCCCCCCCCC[n+]1c(C)cc(N)c2ccccc21 | 82.6% | 105
6 | COc1cc2nc(N3CCN(C(=O)c4ccco4)CC3)nc(N)c2cc1OC | 127% | 84.9
7 | CC(C)[N+](C)(CCOC(=O)C1c2ccccc2Oc2ccccc21)C(C)C | 105% | 92.2
8 | O=C(O)c1cc(=O)c2ccc(Cl)cc2[nH]1 | 94.8% | 85.9
9 | Cc1nc2ccccn2c(=O)c1CCN1CCC(C(=O)c2ccc(F)cc2)CC1 | 120% | 101
10 | CCCCC1C(=O)N(c2ccccc2)N(c2ccccc2)C1=O | 117% | 102
11 | NC(N)=NC(=O)c1nc(Cl)c(N)nc1N | 118% | 105
12 | O=C(CCCN1CC=C(n2c(=O)[nH]c3ccccc32)CC1)c1ccc(F)cc1 | 111% | 98.7
13 | C=CCc1ccccc1OCC(O)CNC(C)C (stereo not drawn) | 110% | 91.4
14 | CC(C)C(=O)Nc1ccc([N+](=O)[O-])c(C(F)(F)F)c1 | 115% | 97.1
15 | CN(C)CCC=C1c2ccccc2CCc2ccccc21 | 110% | 106
16 | CSc1ccc2c(c1)C(N1CCN(C)CC1)Cc1ccccc1S2 (stereo not drawn) | 103% | 114
17 | NCCc1ccc(O)c(O)c1 | 103% and 107% | 104
18 | NS(=O)(=O)c1cc(C(=O)O)c(NCc2ccco2)cc1Cl | 105% | 97.8
19 | Cc1cc(C(C)(C)C)c(O)c(C)c1CC1=NCCN1 | 114% | 117
20 | CNCCCN1c2ccccc2CCc2ccccc21 | 100% | 105
21 | NCCCNCCSP(=O)(O)O | 113% | 108
22 | CCn1cc(C(=O)O)c(=O)c2cc(F)c(N3CCNC(C)C3)c(F)c21 (stereo not drawn) | 104% | 118

Row | Structure (SMILES) | activity remaining [1] | remaining activity [2] [%]
23 | CC(C)(C(=O)O)c1ccc(C(O)CCCN2CCC(C(O)(c3ccccc3)c3ccccc3)CC2)cc1 (stereo not drawn) | 113% | 107
24 | CC1=NS(=O)(=O)c2cc(Cl)ccc2N1 | 107% | 105
25 | OCCN1CCN(CCCN2c3ccccc3Sc3ccc(C(F)(F)F)cc32)CC1 | 125% | 93.9
26 | COc1cc2c(c(OC)c1OC)-c1ccc(OC)c(=O)cc1[C@@H](NC(C)=O)CC2 | 115% | 112
27 | N[C@@H](Cc1ccc(O)c(O)c1)C(=O)O | 115% | 97
28 | O=C(CCCN1CCC(O)(c2ccc(Cl)cc2)CC1)c1ccc(F)cc1 | 117% | 100
29 | CCN(CC)CC(=O)Nc1c(C)cccc1C | 101% | 109
30 | O=C(c1ccc(F)cc1)C1CCN(CCn2c(=O)[nH]c3ccccc3c2=O)CC1 | 120% | 73.1
31 | Cc1cnc(NC(=O)C2=C(O)c3ccccc3S(=O)(=O)N2C)s1 | 118% | 120
32 | CCO/C([O-])=N/c1c[n+](N2CCOCC2)no1 | 99.6% | 128
33 | CCCCNC(=O)NS(=O)(=O)c1ccc(C)cc1 | 120% | 95.4
34 | CN(C)CCC=C1c2ccccc2C=Cc2ccccc21 | 111% | 109
35 | c1ccc2c(c1)CCCC2C1=NCCN1 (stereo not drawn) | 110% | 102
36 | CCN(CC)CCNC(=O)c1cc(S(C)(=O)=O)ccc1OC | 120% | 104
37 | CN(C)CCCC1(c2ccc(F)cc2)OCc2cc(C#N)ccc21 (stereo not drawn) | 102% | 124
38 | O=C1CCc2cc(OCCCCc3nnnn3C3CCCCC3)ccc2N1 | 117% | 113
39 | CC(C)(Oc1ccc(C2CC2(Cl)Cl)cc1)C(=O)O (stereo not drawn) | 116% | 114
40 | CCCOc1ccccc1-c1nc2n[nH]nc2c(=O)[nH]1 | 97.7% | 125
41 | CC(C[N+](C)(C)C)OC(N)=O (stereo not drawn) | 116% | 114
42 | CCCC(CCC)C(=O)O | 108% | 110
43 | Nc1ncn([C@@H]2O[C@H](CO)[C@@H](O)[C@H]2O)c(=O)n1 | 104% | 112
44 | O=C(c1ccccc1)c1ccc2n1CCC2C(=O)O (stereo not drawn) | 128% | 120
